Experimental data as given in PubChem BioAssay AID504339 (National Center for Advancing Translational Sciences (NCATS), 2011).
Hit rate of the full screen: of about 390,000 compounds, about 17,000 (4.4%) were called active. A call without a number means that no potency is given here. Not shown: some 8% with an inconclusive outcome. Many of the other results were omitted from the sample, so actives are more common in it than they were. Values without a mark were called inactive. Calls follow the shape of the dose curve; as a rule, active = well fitted inhibition curve with a large enough effect; inconclusive = small, poorly fitted or top-dose-only effect; inactive = no such curve, though single readings can be large or run the other way.

What follows are compounds tested against Lysine-specific demethylase 4A (Homo sapiens) (UniProt O75164) (assay: qHTS Assay for Inhibitors of JMJD2A-Tudor Domain). Conditions: AlphaScreen JMJD2A-Tudor / H3K4me3 peptide binding; series mostly up to 114 µM.
Chain of Lysine-specific demethylase 4A (Homo sapiens) (O75164 whole entry, looked up, the tested form may be a part): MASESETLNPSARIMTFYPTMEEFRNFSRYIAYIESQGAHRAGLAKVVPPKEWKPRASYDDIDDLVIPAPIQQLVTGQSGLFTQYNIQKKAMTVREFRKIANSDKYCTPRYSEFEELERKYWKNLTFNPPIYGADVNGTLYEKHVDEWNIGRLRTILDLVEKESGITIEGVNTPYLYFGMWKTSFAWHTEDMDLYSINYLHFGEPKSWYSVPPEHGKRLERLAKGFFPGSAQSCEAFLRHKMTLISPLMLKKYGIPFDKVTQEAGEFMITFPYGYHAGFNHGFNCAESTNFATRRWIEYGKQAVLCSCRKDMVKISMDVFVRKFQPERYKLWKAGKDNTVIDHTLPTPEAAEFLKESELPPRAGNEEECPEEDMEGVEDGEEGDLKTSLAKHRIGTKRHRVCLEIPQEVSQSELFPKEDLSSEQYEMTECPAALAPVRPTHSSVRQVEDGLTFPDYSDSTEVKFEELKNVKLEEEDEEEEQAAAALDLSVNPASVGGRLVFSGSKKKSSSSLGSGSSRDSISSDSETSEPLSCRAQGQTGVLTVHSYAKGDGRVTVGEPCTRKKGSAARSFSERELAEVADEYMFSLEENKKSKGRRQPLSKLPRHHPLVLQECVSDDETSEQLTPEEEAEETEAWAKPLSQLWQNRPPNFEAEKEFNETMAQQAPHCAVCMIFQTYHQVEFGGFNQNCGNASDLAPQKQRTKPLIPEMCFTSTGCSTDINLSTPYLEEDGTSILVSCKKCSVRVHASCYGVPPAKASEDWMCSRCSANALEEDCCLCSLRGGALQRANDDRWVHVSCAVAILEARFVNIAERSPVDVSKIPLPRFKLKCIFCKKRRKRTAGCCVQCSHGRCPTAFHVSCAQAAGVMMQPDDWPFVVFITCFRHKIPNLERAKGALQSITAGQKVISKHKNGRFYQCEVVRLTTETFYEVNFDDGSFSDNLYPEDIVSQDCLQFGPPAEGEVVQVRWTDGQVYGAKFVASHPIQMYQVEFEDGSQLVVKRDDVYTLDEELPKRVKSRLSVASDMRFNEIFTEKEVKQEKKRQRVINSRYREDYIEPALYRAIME
Also: nearly all actives have a fitted effect of over 50% in size.
Potency is read from the fitted curve at half-maximal effect.

SMILES	Potency	activity change, negative = inhibition
COc1ccc2c(c1)c(=O)c(C(=O)c1ccccc1)cn2CC(=O)Nc1ccc2c(c1)OCCO2	inactive	–
CCc1cccc(NC(=O)Cn2nc(CC)n3c(cc4cc(C)ccc43)c2=O)c1	inactive	–
COc1ccc(NC(=O)CSc2nc3ccccc3n2CC(=O)N2CCCCC2C)cc1 (stereo not drawn)	inactive	–
O=[N+]([O-])c1cc(-c2nc(-c3ccccc3)no2)ccc1NCc1ccco1	inactive	–
COc1ccc(Cl)cc1NC(=O)CCS(=O)(=O)c1cc2c(cc1C)NC(=O)CO2	inactive	–
CC(=O)c1c(C)n(-c2ccc(C)cc2)c2ccc(O)cc12	inactive	–
Oc1ccc(/C=N/N(Cc2ccccc2)c2ccccc2)cc1	44.7 µM (active)	–
CCc1cccc(OC2OC(CO)C(O)C(O)C2NC(C)=O)c1 (stereo not drawn)	inactive	–
COc1ccc(CCNCc2c(C(=O)O)c(C)n(Cc3cccc(C)c3)c2C)cc1OC	inactive	–
Cc1ccc(C)c(Cn2c(C(=O)O)c(CNCc3cccs3)c3ccccc32)c1	inactive	–
Cc1csc(Nc2ccc(Cl)cc2)[n+]1-c1ccc(Cl)cc1	14.1 µM (active)	–
CCCSc1ncc(Cl)c(C(=O)Nc2sc3c(c2C(=O)NCCOC)CCCC3)n1	inactive	–
Cc1ccc2c(c1)c1c(c(=O)n(-c3ccccc3)c(=O)n1CC(=O)c1ccc(Cl)cc1)n2C	inactive	–
CC1Cc2cc(S(=O)(=O)CCC(=O)NCc3ccc(Cl)cc3)ccc2N1C(=O)C1CC1 (stereo not drawn)	inactive	–
CCc1cccc(C)c1NC(=O)COC(=O)CNC(=O)c1cccs1	inactive	–
CCN(CC)CCC(c1cc(OC)c(OC)c(OC)c1)c1c(OC)cc(OC)c2c(-c3ccccc3)cc(=O)oc12 (stereo not drawn)	inactive	–
COc1ccc([C@H]2CC(=O)C=C(c3ccc(C)cc3)C2)cc1	inactive	–
CC(O)CN(Cc1ccc(Cl)cc1)CC(C)O (stereo not drawn)	8.91 µM (active)	–
CC(C)(C)c1ccc(C(=O)Nc2ccc3c(c2)CCCN3C(=O)c2cccs2)cc1	inactive	–
CC(=O)Nc1ccccc1NC(=O)c1cc(C)cc(C)c1	11.2 µM (active)	–
Cc1cc(C)n2ncc(C(=O)Nc3cccc(C#N)c3)c2n1	–	-24.1% [at 28.6 µM]
O=C(NCC1CCN(Cc2ccccc2Cl)CC1)Nc1cccc(Cl)c1	inactive	–
Cc1ccc(C)c(N2CCN(C(=O)CCc3c(C)nc4c(c3C)c(=O)n(C)c(=O)n4C)CC2)c1	inactive	–
COc1cccc(CNC(=O)CCc2nc(-c3ccc(C)cc3)no2)c1	inactive	–
COc1ccc(C2Nc3ccc(NC(=O)COC(C)=O)cc3C(=O)N2Cc2ccccc2)cc1COc1ccc(NC(C)=O)cc1 (stereo not drawn)	79.4 µM (active)	–

SMILES	Potency	activity change, negative = inhibition
Cc1ccc(-c2nc3cccc(C)n3c2Nc2ccc3c(c2)OCCO3)cc1	11.2 µM (active)	–
Cn1c(=O)n(C)c2cc(C(=O)Nc3ccc(Br)cc3)ccc21	inactive	–
O=C(c1cc2ccccc2s1)N1CCN(c2ccccn2)CC1	inactive	–
CSCCC(NC(=O)c1ccco1)C(=O)Nc1cc(C)ccn1 (stereo not drawn)	inactive	–
CC(C)(C)c1ccc(NC(=O)COC(=O)CCc2nc3ccccc3c(=O)[nH]2)cc1	inactive	–
CCc1c(Nc2ccccc2C)nc(N)[nH]c1=O	inactive	–
Cc1csc(NC(=O)CN2CCCCCC2)n1	1.58 µM (active)	–
Cc1[nH]n(-c2ccccc2)c(=O)c1CCOC(=O)c1ccc(C(F)(F)F)cc1	inactive	–
CCOCCCNCc1ccc(OCc2ccc(F)cc2)c(OC)c1	inactive	–
O=C(/C=C/Sc1ncn[nH]1)c1ccc(Cl)cc1	31.6 µM (active)	–
CCOc1cc(C=NNC(=O)CCCC(=O)NN=Cc2ccc(O)c(OCC)c2)ccc1O	inactive	–
O=C(CN1C(=O)c2cccc3cccc(c23)C1=O)N1CCCCC1	inactive	–
COc1ccccc1Cn1c(CO)nc2ccccc21	inactive	–
CCCCNc1ccc(-c2nc(-c3ccncc3)no2)cc1[N+](=O)[O-]	inactive	–
COc1ccc(OC)c(CNC(=O)Cn2nc(C)c3c(C)n(-c4ccccc4)nc3c2=O)c1	inactive	–
CCCCn1c(CNC(=O)C23CC4CC(CC(C4)C2)C3)nnc1SCC(=O)Nc1ccc(C)cc1	inactive	–
CC1C(C)N(C(=O)CCl)c2ccccc2N1C(=O)CCl (stereo not drawn)	28.2 µM (active)	–
CS(=O)(=O)N(CC(=O)NCc1ccco1)c1ccc2c(c1)OCO2	inactive	–
O=C(O)c1ccc(Cn2cnc3c(=S)nc[nH]c32)cc1	3.55 µM (active)	–
COc1ccc(NC(=O)CSc2nc(N)c(-c3ccccc3)c(=O)[nH]2)cc1	inactive	–
COc1cc(NC(=O)c2nn(-c3ccc(C)cc3)c(=O)c3c2c2ccccc2n3C)cc(OC)c1OC	inactive	–
Cc1cc(Cl)ccc1OCC(=O)N(Cc1ccc(N(C)C)cc1)C1CCS(=O)(=O)C1 (stereo not drawn)	50.1 µM (active)	–
CCCCOC(=O)CSc1ncnc2sc3c(c12)CCC(C)C3 (stereo not drawn)	inactive	–
Cc1ccc(Cl)cc1N1CCN(C(=O)CN2C(=O)COc3ccc(S(=O)(=O)N4CCOCC4)cc32)CC1	inactive	–
CCC(CC)c1nn2cc(-c3ccccc3)nc2s1	inactive	–

SMILES	Potency	activity change, negative = inhibition
COc1ccccc1NC(=O)Cn1cnc2ccc(S(=O)(=O)N3CCC(C)CC3)cc2c1=O	inactive	–
O=C(N/N=C/c1ccccn1)c1cccnc1	79.4 µM (active)	–
COc1ccc(CNc2nc(NCc3ccc(OC)cc3)c3ncn(C4CCCC4)c3n2)cc1	inactive	–
CC(c1ccco1)N(C(=O)Nc1ccccc1)C1CCCCC1 (stereo not drawn)	inactive	–
CCNC(=S)N(CCc1c(C)[nH]c2ccc(C)cc12)Cc1ccco1	63.1 µM (active)	–
CCN(c1ccc(NC(=O)COC(=O)CCc2nc3ccccc3n2-c2ccccc2)cc1)C(C)C	11.2 µM (active)	–
COc1ccc(C(=O)CSc2c(C(C)C)cnc3c2c(=O)n(C)c(=O)n3C)cc1	inactive	–
Cc1ccc(/C=C/C(=O)Nc2cc(S(=O)(=O)N3CCCCCC3)ccc2OCC(F)(F)F)o1	inactive	–
Cc1ccc(C)c(N2CCN(C(=O)Cn3ncn4cccc4c3=O)CC2)c1	inactive	–
Cc1ccc(C(=O)Nc2ccccc2F)cc1S(=O)(=O)N1CCOCC1	inactive	–
COc1ccc(-c2nc(SCC(=O)N3CCCC3)n[nH]2)cc1	inactive	–
O=C(Nc1cccc(Cl)c1)c1csnn1	inactive	–
COc1cccc(OC)c1C(=O)N1CCN(Cc2cccnc2)CC1	5.01 µM (active)	–
CC(=O)N1c2ccccc2CC1C(=O)N1CCN(c2ccc(F)cc2)CC1 (stereo not drawn)	inactive	–
Oc1c(Cl)cc(Cl)c(Cl)c1Cc1c(O)c(Cl)cc(Cl)c1Cl	79.4 µM (active)	–
CC1=C(C(=O)Nc2ccccc2Cl)C(c2cccs2)n2ncnc2N1 (stereo not drawn)	inactive	–
O=C(COC(=O)Cc1ccc(F)cc1)Nc1cc(S(=O)(=O)N2CCOCC2)ccc1N1CCCC1	inactive	–
CCn1c(CN2CCC(C)CC2)nc2cc(NC(=O)c3ccccc3[N+](=O)[O-])ccc21	inactive	–
CC1=C(C(=O)OCC2CCCCC2)C(c2c(F)cccc2Cl)CC(=O)N1 (stereo not drawn)	inactive	–
COc1ccc2cc(C3=CC(=O)C[C@H](c4ccc5c(c4)OCO5)C3)ccc2c1	inactive	–
CCCCOCCCNC(=O)c1ccccc1OCC	inactive	–
O=C(NCCc1ccc(Cl)cc1)c1cccc(N2CCCC2=O)c1	inactive	–
S=c1[nH]nc(-c2ccncc2)n1/N=C/c1ccccc1Cl	3.16 µM (active)	–
Cc1c(NC(=O)c2cc(=O)c3ccccc3o2)c(=O)n(-c2ccccc2)n1C	inactive	–
CC1C(=O)N(Cc2ccccc2)c2ccccc2N1C(=O)c1ccccc1 (stereo not drawn)	inactive	–

SMILES	Potency	activity change, negative = inhibition
CNC(=O)N1c2ccccc2C=Cc2ccccc21	inactive	–
CSCc1ccc(C(=O)Nc2cc(C)cc(C)c2)cc1	inactive	–
CC1CCCN(Cc2c(O)ccc3c(=O)c(Oc4ccc(C(C)(C)C)cc4)c(C(F)(F)F)oc23)C1 (stereo not drawn)	inactive	–
COc1ccccc1OCCCn1c(-c2ccc(Cl)cc2)nc2ccccc2c1=O	inactive	–
Cc1ccc(NC(=O)CSc2nc3c(c(=O)[nH]2)CN(Cc2ccc4c(c2)OCO4)CC3)cc1C	inactive	–
CCc1ccc(NC(=O)c2ccc(Cn3cc([N+](=O)[O-])cn3)cc2)cc1	inactive	–
Brc1cccc(-c2nnn3c2nc(NC2CCCCC2)c2ccccc23)c1	inactive	–
CC(=O)c1ccc(NC(=O)COc2ccccc2-c2nc(-c3ccccc3)no2)cc1	inactive	–
COC(=O)c1ccc(NC(=S)NN2CCOCC2)cc1	inactive	–
COc1cc(Br)cc2cc(S(=O)(=O)c3ccccc3)c(=O)oc12	inactive	–
CCOC(=O)c1c(C)oc2nc(C)nc(N(CC(C)C)CC(C)C)c12	inactive	–
COc1ccc(Cl)cc1NC(=O)CCC(=O)c1ccc(C)cc1	inactive	–
CCOc1ccc(CNC(=O)c2cc(=O)[nH]c3ccc(S(=O)(=O)N4CCCCC4)cc23)cc1	inactive	–
COc1ccccc1-c1nc(C(F)(F)F)c(OC)o1	inactive	–
CCOC(=O)c1ccc(NC2Nc3cc(C)nn3S2)cc1 (stereo not drawn)	inactive	–
Cc1ccc(N2CC(C(=O)Nc3ccc(S(=O)(=O)N4CCCC4)cc3)CC2=O)cc1C (stereo not drawn)	inactive	–
COc1ccc(Cn2c(C(=O)O)c(CNCCc3cccs3)c3ccc(OC)cc32)cc1	inactive	–
Cc1ccc(N2C(=O)CC(Nc3cccc4ccccc34)C2=O)cc1 (stereo not drawn)	inactive	–
C=CCOc1cccc(CNn2cn[nH]c2=S)c1	22.4 µM (active)	–
Cc1ccc(OCC(O)CN2CCN(CC(O)COc3ccc(C)cc3Cl)CC2)c(Cl)c1 (stereo not drawn)	inactive	–
COc1ccccc1-n1ccnc(SCC(=O)NC2CCCCC2)c1=O	35.5 µM (active)	–
O=C(CN1C(=O)COc2ccc(Cl)cc21)Nc1ccc(N2CCOCC2)cc1	inactive	–
COc1cc(/C=C/C(=O)OCC(=O)N2CCOCC2)ccc1OCC#N	50.1 µM (active)	–
